{
  "source": "PubChem BioAssay (NCATS)",
  "note": "Records with an inconclusive call do not appear. Values without a mark were called inactive. The source made the active and inactive calls. The call rests on the fitted dose curve; in most records, active means well fitted cell-killing curve with a large enough effect; inconclusive means small, poorly fitted or top-dose-only effect, or effect the other way; inactive means flat fitted curve, though single readings scatter. Where a SMILES comes first, the peptide text is derived from it. [ ]: non-standard residue; d: D form. Ala(indol-2-yl) = N[C@@H](Cc1cc2ccccc2[nH]1)C(=O)O; Aib = CC(C)(N)C(=O)O",
  "data": [
    {"system": "Es-2", "test": "Primary qHTS to identify gynecologic anti-cancer compounds using libraries of approved drugs and bioactive compounds (AID 1345084); further: nearly all actives have a fitted effect of over 55% in size; further: potency means the concentration at half of the fitted maximal effect; on activity change, negative = cytotoxicity: on the % scale 0 is the no-effect control and ±100 the full control effect", "settings": "Gynecologic cancer cell panel viability, ATPlite luminescence, 48 h; series mostly up to 57.5 µM", "in_short": "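48 h compound exposure at 37 C, 5% CO2; five-point qHTS. ATPlite luminescence readout of cell ATP.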", "values": [
      {"smiles": "CCC(C)/C=C(C)/C=C/C1=CC2=C(Cl)C(=O)C(C)(OC(C)=O)C(=O)C2=CO1", "note": "(stereo not drawn)", "Potency": "inactive"},
      {"smiles": "COC1CC(O[C@H]2CC[C@]3(C)C4CC[C@]5(C)[C@@H](C6=CC(=O)OC6)[C@@H](OC(C)=O)C[C@]5(O)C4CC[C@@H]3C2)OC(C)C1O", "note": "(stereo partly drawn)", "Potency": "891 nM (active)"},
      {"smiles": "C[C@H]1O[C@@H](O[C@H]2CC[C@]3(C=O)C4CC[C@]5(C)[C@@H](C6=CC(=O)OC6)CC[C@]5(O)[C@@H]4CC[C@]3(O)C2)C[C@@H](O)[C@@H]1O", "note": "(stereo partly drawn)", "Potency": "141 nM (active)"},
      {"smiles": "CC1=CC2OC3[C@H](O)C[C@@](C)([C@]34CO4)[C@@]2(CO)[C@H](O)C1=O", "note": "(stereo partly drawn)", "Potency": "10000 nM (active)"},
      {"smiles": "C=C1[C@@H](C)[C@H]2[C@H](Cc3ccccc3)NC(=O)[C@]23OC(=O)/C=C/C(=O)CCC[C@@H](C)C/C=C/[C@H]3[C@@H]1O", "Potency": "14100 nM (active)"},
      {"smiles": "COC1CC(O[C@H]2CC[C@@]3(C)C(CCC4C3CC[C@]3(C)[C@@H](C5=CC(=O)OC5)CC[C@]43O)C2)OC(C)C1O", "note": "(stereo partly drawn)", "Potency": "158 nM (active)"},
      {"smiles": "CC(C)(C)[C@]1(O)C[C@@H]2OC(=O)C[C@@]23C(=O)O[C@@H]2OC(=O)[C@@H](O)[C@]213", "Potency": "inactive"},
      {"smiles": "C[C@H]1C/C=C/[C@H]2[C@@H]3O[C@]3(C)[C@@H](C)[C@H]3[C@H](Cc4ccccc4)NC(=O)[C@]32OC(=O)O/C=C/[C@@](C)(O)C1=O", "Potency": "inactive"},
      {"smiles": "CNC(=O)c1cc(C#N)cc(C)c1NC(=O)c1cc(Br)nn1-c1ncccc1Cl", "Potency": "inactive"},
      {"smiles": "OCc1nnc2n1-c1ccc(Cl)cc1C(c1ccccc1Cl)=NC2", "Potency": "inactive"},
      {"smiles": "CN[C@@H]1C[C@H]2O[C@@](C)([C@@H]1OC)n1c3ccccc3c3c4c(c5c6ccccc6n2c5c31)C(=O)NC4", "Potency": "631 nM (active)"},
      {"smiles": "COC1CC(O[C@H]2CC[C@]3(C=O)C4CC[C@]5(C)[C@@H](C6=CC(=O)OC6)CC[C@]5(O)[C@@H]4CC[C@@H]3C2)OC(C)C1O[C@@H]1O[C@H](CO)[C@@H](O[C@@H]2O[C@H](CO)[C@@H](O)[C@H](O)[C@H]2O)[C@H](O)[C@H]1O", "note": "(stereo partly drawn)", "Potency": "398 nM (active)"},
      {"smiles": "CC[C@@H]1C[C@H]2CC[C@H](O2)[C@H](C)C(=O)O[C@@H](C)C[C@@H]2CC[C@@H](O2)[C@@H](C)C(=O)O[C@H](CC)C[C@H]2CC[C@H](O2)[C@H](C)C(=O)O[C@@H](C)C[C@@H]2CC[C@@H](O2)[C@@H](C)C(=O)O1", "Potency": "708 nM (active)"},
      {"smiles": "CO[C@@H]1C[C@H](O[C@H]2CC[C@@]3(C)C(CCC4C3CC[C@]3(C)[C@@H](C5=CC(=O)OC5)[C@@H](OC(C)=O)CC43O)C2)O[C@H](C)[C@@H]1O[C@H]1O[C@H](CO[C@@H]2O[C@H](CO)[C@@H](O)[C@H](O)[C@H]2O)[C@@H](O)[C@H](O)[C@H]1O", "note": "(stereo partly drawn)", "Potency": "1260 nM (active)"},
      {"smiles": "CC(=O)O[C@@H]1[C@@H](O)[C@H]2O[C@@H]3C=C(C)[C@@H](O)C[C@]3(CO)[C@]1(C)[C@]21CO1", "Potency": "2000 nM (active)"},
      {"smiles": "CO[C@H]1C[C@H](O[C@H]2CC[C@@]3(C)C(=CCC4C3CC[C@]3(C)[C@@H](C5=CC(=O)OC5)CC[C@]43O)C2)O[C@@H](C)[C@@H]1O[C@@H]1O[C@H](CO[C@@H]2O[C@H](CO)[C@@H](O)[C@H](O)[C@H]2O)[C@@H](O)[C@H](O)[C@H]1O", "note": "(stereo partly drawn)", "activity change, negative = cytotoxicity": "-0.369% [at 11.6 µM]"},
      {"smiles": "c1cncc(OC[C@@H]2CCN2)c1", "Potency": "inactive"},
      {"smiles": "CC(=O)OC[C@]12C[C@H](OC(=O)CC(C)C)C(C)=C[C@H]1O[C@@H]1[C@H](O)C[C@@]2(C)[C@]12CO2", "Potency": "3980 nM (active)"},
      {"smiles": "CNc1ccc2oc(C[C@H]3O[C@@]4(CC[C@H]3C)O[C@H](C(C)C(=O)c3ccc[nH]3)[C@H](C)C[C@H]4C)nc2c1C(=O)O", "note": "(stereo partly drawn)", "Potency": "10000 nM (active)"},
      {"smiles": "C[N@@+]1(CC2CC2)CC[C@]23c4c5ccc(O)c4O[C@H]2C(=O)CC[C@@]3(O)[C@H]1C5", "Potency": "inactive"},
      {"smiles": "COc1ccc2c3c([nH]c2c1)C(C=C(C)C)N1C(=O)C2CCCN2C(=O)C1C3", "note": "(stereo not drawn)", "Potency": "inactive"},
      {"smiles": "CC(=O)OC[C@]12C[C@H](OC(=O)CC(C)C)C(C)=C[C@H]1O[C@@H]1[C@H](O)[C@@H](O)[C@@]2(C)[C@]12CO2", "Potency": "178 nM (active)"},
      {"smiles": "CC(C)(NC(=O)[C@@H](N)Cc1ccc(O)cc1)C(=O)N[C@@H](Cc1cc2ccccc2[nH]1)C(=O)N[C@@H](Cc1ccccc1)C(=O)O", "note": "(H-Y[Aib][Ala(indol-2-yl)]F-OH)", "activity change, negative = cytotoxicity": "0.783% [at 11.6 µM]"}
    ]}
  ]
}
